# Assay results reported in PubChem BioAssay (Tox21).
# Inconclusive results are not listed. Where a call stands in place of a potency, no number is given. Calls of active or inactive are those of the source. Calls follow the shape of the dose curve; as a rule, active = well fitted cell-killing curve with a large enough effect in the repeat runs; inconclusive = weak or mixed curves, or effect the other way; inactive = flat fitted curve, though single readings scatter.
# How the values were obtained:
# [1] = cAMP Responsive Elements (CRE) small molecule antagonists, cell-based qHTS assay: qHTS cell viability counter screen (AID 2060913); also: nearly all actives have a fitted effect of over 40% in size
# Method in brief: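 Cytotoxicity read in the same wells as the CRE-bla HEK293T antagonist assay: after 3 h compound with 0.25 uM NKH477 final and 2 h beta-lactamase substrate, CellTiter-Glo luminescence measured.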
# [2] = cAMP Responsive Elements (CRE) small molecule agonists, cell-based qHTS assay: qHTS cell viability counter screen (AID 2060914); also: nearly all actives have a fitted effect of over 50% in size
# Method in brief: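 Luminescence read-out (CellTiter-Glo, 30 min RT) of ATP-based viability in CRE-bla HEK 293T cells, run in the same wells as the β-lactamase reporter assay after 3 h compound treatment at 37 °C.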
Compound,Potency [1],Potency [2],"viability change, negative = cytotoxic [1]","activity change, negative = cytotoxicity [2]"
CC[N+](C)(CC)CCOC(=O)C1c2ccccc2Oc2ccccc21,inactive,inactive,–,–
CC(=N\O)/C(C)=N/O,inactive,inactive,–,–
CCCCCCCCCCCC(=O)OC,inactive,inactive,–,–
NC(=O)COCCN1CCN(C(c2ccccc2)c2ccc(Cl)cc2)CC1 (stereo unspecified),inactive,inactive,–,–
COC(=O)CCC(=O)O,inactive,inactive,–,–
C=CC(=O)OCCCCCCCCCC,inactive,inactive,–,–
C(=C\c1ccccc1)/c1ccccc1,inactive,inactive,–,–
C=CC(=O)OCCCl,inactive,inactive,–,–
CCn1nc(Cc2ccccc2)cc1C1CCN(C[C@H]2C[C@H](N(C)[C@@H](C(=O)O)C(C)C)C[C@@H]2c2cccc(F)c2)CC1,inactive,inactive,–,–
CC(C)C/C=C(\C=O)c1ccccc1,inactive,inactive,–,–
CC(=O)CC(=O)Nc1ccc(C)cc1C,inactive,inactive,–,–
O=C(/C=C/c1ccccc1)OCCCc1ccccc1,inactive,inactive,–,–
Cc1ccc(-n2nc(C(C)(C)C)cc2NC(=O)Nc2ccc(OCCN3CCOCC3)c3ccccc23)cc1,inactive,inactive,–,–
CC(=O)O[C@@H]1CC2CCC1(C)C2(C)C (stereo partly specified),inactive,inactive,–,–
CCOC(=O)[C@H](CCc1ccccc1)N[C@H]1CS[C@H](c2cccs2)CN(CC(=O)O)C1=O,inactive,inactive,–,–
CC(=O)Nc1ccc(S(=O)(=O)Nc2ccc([N+](=O)[O-])cc2)cc1,inactive,inactive,–,–
CCOc1ccc(NC(C)=O)cc1,inactive,inactive,–,–
CCc1cc2cc(OC)c(OC)cc2c(Cc2ccccc2)n1,inactive,inactive,–,–
CCN(CC)C(=O)/C(C#N)=C/c1cc(O)c(O)c([N+](=O)[O-])c1,inactive,inactive,–,–
O=c1cc(-c2ccc(O)cc2)oc2cc(O)cc(O)c12,inactive,inactive,–,–
O=C(O)/C=C\C(=O)O,inactive,inactive,–,–
O=CNNC=O,inactive,inactive,–,–
CC(=O)O[C@]1(C(C)=O)CC[C@H]2[C@@H]3C=C(Cl)C4=CC(=O)[C@@H]5C[C@@H]5[C@]4(C)[C@H]3CC[C@@]21C,inactive,inactive,–,–
O=C1O[C@H](CO)[C@@H](O)[C@H](O)[C@H]1O,inactive,inactive,–,–
CCCCCCCCCCCCCCC1CO1 (stereo unspecified),inactive,inactive,–,–

Compound,Potency [1],Potency [2],"viability change, negative = cytotoxic [1]","activity change, negative = cytotoxicity [2]"
CCC(C)(Oc1ccc(C2(c3ccc(OC(C)(CC)C(=O)O)cc3)CCCCC2)cc1)C(=O)O (stereo unspecified),inactive,inactive,–,–
N[C@H](C(=O)O)[C@@H](O)c1ccc(O)c(O)c1,inactive,inactive,–,–
CCCCC/C=C/CC1CC(=O)OC1=O (stereo unspecified),inactive,inactive,–,–
CCC1(c2ccccc2)C(=O)NCNC1=O,inactive,inactive,–,–
CCn1cc(C(=O)O)c(=O)c2cc(F)c(N3CCNC(C)C3)c(F)c21 (stereo unspecified),inactive,inactive,–,–
CN(C)CCCN1c2ccccc2Sc2ccc(Cl)cc21,inactive,inactive,–,–
O=C1c2ccccc2C(=O)c2c(O)c(O)cc(O)c21,inactive,inactive,–,–
CN(C)c1ccncc1,inactive,inactive,–,–
CC[N+](CC)(CC(=O)Nc1c(C)cccc1C)Cc1ccccc1 (tested in a mixture with another compound),inactive,inactive,–,–
Cc1cc(O)c(C)c(C)c1O,inactive,inactive,–,–
Oc1ccccc1O,inactive,inactive,–,–
O=[N+]([O-])c1nccn1CO[C@@H](CO)[C@H](O)CO,inactive,inactive,–,–
CCCCOCCOC(=O)COc1nc(Cl)c(Cl)cc1Cl,inactive,inactive,–,–
Nc1ccc(S(=O)(=O)NC(=O)c2ccccc2)cc1,inactive,inactive,–,–
C[C@H]1c2cccc(O)c2C(O)=C2C(=O)[C@]3(O)C(O)=C(C(N)=O)C(=O)[C@@H](N(C)C)[C@@H]3[C@@H](O)[C@@H]21,inactive,inactive,–,–
Oc1ccc(O)cc1,inactive,inactive,–,–
CC(C)=CCO,inactive,inactive,–,–
N#CC1(N)CCCCC1,inactive,inactive,–,–
Clc1ccccc1CN1CCc2sccc2C1,inactive,inactive,–,–
NCCOCCOCCN,inactive,inactive,–,–
Cc1ccnc(N)c1,inactive,inactive,–,–
CCCOc1ccccc1-c1nc2n[nH]nc2c(=O)[nH]1,inactive,inactive,–,–
OC[C@@H](O)C(O)[C@@H](O)CO (stereo partly specified),inactive,inactive,–,–
O=c1cc(O)c(Cl)c[nH]1,inactive,inactive,–,–
CCCCCCCCCCCCCCCCC(C(=O)O)C(O)(CC(=O)O)C(=O)O (stereo unspecified),inactive,inactive,–,–

Compound,Potency [1],Potency [2],"viability change, negative = cytotoxic [1]","activity change, negative = cytotoxicity [2]"
C=CC1CC2C=CC1C2 (stereo unspecified),inactive,inactive,–,–
OCCCCCCCl,inactive,inactive,–,–
C/C(=N/NC(=O)c1ccncc1)C(=O)O,inactive,inactive,–,–
CCCCC(CC)C(=O)OCCOCCOCCOC(=O)C(CC)CCCC (stereo unspecified),inactive,inactive,–,–
COc1ccc(-c2ccc3cc(C(=O)O)ccc3c2)cc1C12CC3CC(CC(C3)C1)C2,inactive,inactive,–,–
c1ccc2c(c1)ccc1cc3c(ccc4ccccc43)cc12,inactive,inactive,–,–
COC(=O)C1CCC(C(=O)OC)CC1 (stereo unspecified),inactive,inactive,–,–
COc1cc(/C=C/c2ccccc2)oc(=O)c1,inactive,inactive,–,–
C=C(C)c1cccc(C(C)(C)N=C=O)c1,inactive,inactive,–,–
C/C=C(\C)C(=O)OCCC(C)CCC=C(C)C (stereo unspecified),inactive,inactive,–,–
OCCCCl,inactive,inactive,–,–
O=C1CCCCO1,inactive,inactive,–,–
Cc1ccc(C)c(S(=O)(=O)O)c1,inactive,inactive,–,–
NNc1ccc(C(=O)O)cc1,inactive,inactive,–,–
CC(=O)[C@@]1(O)CC[C@H]2[C@@H]3C[C@H](C)C4=CC(=O)CC[C@]4(C)[C@H]3CC[C@@]21C,inactive,inactive,–,–
COc1cc(O)cc(O)c1,inactive,inactive,–,–
C=CC(=C)CC/C=C(\C)CCC=C(C)C,–,–,13.3% [at 18.9 µM] (inactive),-3.29% [at 18.9 µM] (inactive)
C1=C\CC/C=C\CC/C=C\CC/1,inactive,inactive,–,–
FC(F)(F)C(F)(F)C(F)(F)C(F)(F)CCI,inactive,inactive,–,–
CCOc1ccccc1O[C@H](c1ccccc1)[C@H]1CNCCO1,inactive,inactive,–,–
Nc1ccccc1N,inactive,inactive,–,–
CC(C)NCC(O)COc1ccc(CCOCC2CC2)cc1 (stereo unspecified),inactive,inactive,–,–
CN1CCN(CCCN2c3ccccc3Sc3ccc(S(=O)(=O)N(C)C)cc32)CC1,inactive,inactive,–,–
CC(CC(=O)Cl)CC(C)(C)C (stereo unspecified),inactive,inactive,–,–
CC(=O)c1ccc(OCC(=O)N2CCCCC2)cc1,inactive,inactive,–,–

Compound,Potency [1],Potency [2],"viability change, negative = cytotoxic [1]","activity change, negative = cytotoxicity [2]"
CC(C)=CCC[C@H](C)CCO,inactive,inactive,–,–
N=c1ccn2c(n1)O[C@H]1[C@H](O)[C@@H](CO)O[C@H]12,inactive,inactive,–,–
O=C1O[C@H]([C@H](O)CO)C(O)=C1O,inactive,inactive,–,–
C=CC(=O)CCCCC,inactive,inactive,–,–
CCCSc1ccc2nc(NC(=O)OC)[nH]c2c1,inactive,inactive,–,–
NCCN1CCOCC1,inactive,inactive,–,–
CC(C)(C)OC(=O)c1cccc(N)c1,inactive,inactive,–,–
COc1ccc(S(=O)(=O)N2c3ccc(Cl)cc3[C@@](O)(c3ccccc3Cl)[C@H]2C(=O)N2CCC[C@@H]2C(N)=O)cc1OC,inactive,inactive,–,–
Cc1ccc(C(=O)O)o1,inactive,inactive,–,–
O=[N+]([O-])c1cccc(Cl)c1Cl,inactive,inactive,–,–
COc1ccc(OC(=O)N(CC(=O)O)Cc2ccc(OCCc3nc(-c4ccccc4)oc3C)cc2)cc1,inactive,inactive,–,–
CCCCOC(=O)CCCCC(=O)OCCCC,inactive,inactive,–,–
CC(C)(C)CC(=O)OCC(=O)[C@@]1(O)CC[C@H]2[C@@H]3CCC4=CC(=O)C=C[C@]4(C)[C@H]3[C@@H](O)C[C@@]21C,inactive,inactive,–,–
CCCN(CCC)S(=O)(=O)c1ccc(C(=O)O)cc1,inactive,inactive,–,–
c1cc2ccc3ccc4ccc5cccc6c(c1)c2c3c4c56,–,–,18.5% [at 3.27 µM] (inactive),-0.0627% [at 3.27 µM] (inactive)
CN(C)C(=O)NC1(c2ccccc2)CCN(CCC[C@]2(c3ccc(Cl)c(Cl)c3)CCCN(C(=O)c3ccccc3)C2)CC1,–,–,-0.11% [at 18.9 µM] (inactive),-0.87% [at 18.9 µM] (inactive)
N[C@@H](Cc1c[nH]c2ccc(O)cc12)C(=O)O,inactive,inactive,–,–
Cc1ccccc1C(OCCN(C)C)c1ccccc1 (stereo unspecified),inactive,inactive,–,–
CNCC(O)c1ccc(O)c(O)c1 (stereo unspecified),inactive,inactive,–,–
Cc1cc(C(C)(C)C)c(O)c(C)c1CC1=NCCN1,inactive,inactive,–,–
CO[Si](OC)(OC)c1ccccc1,inactive,inactive,–,–
CCOc1nc(F)cc2nc(S(=O)(=O)Nc3c(Cl)cccc3C(=O)OC)nn12,inactive,inactive,–,–
NC(=O)N(O)[C@@H]1COc2cc(OCc3ccccc3)ccc21,inactive,inactive,–,–
